Experimental findings from PubChem BioAssay (NCATS) are described below.

Records with an inconclusive call do not appear. Activity calls are given as the source filed them. Calls follow the shape of the dose curve; as a rule, active = well fitted curve in the direction sought with a large enough effect; inconclusive = small, poorly fitted or top-dose-only effect, or another doubt; inactive = no such curve, though single readings can be large; an effect the other way counts as inactive or inconclusive.

Assay [1] can be described thus: Quantitative High-Throughput drug screen in 47 multiple myeloma cell lines against the NCATS MIPE library collection: JIM1_ECACC cell viability assay (AID 1918964). The gist of the method:
(§1)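 Inhibition of cell viability is measured here. Each line was plated at 500 cells per well, treated with MIPE 4.0 drugs, kept 48 hours at 37C, then assayed for ATP content by CellTiter-Glo luminescence.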

A short description of assay [2]: Quantitative High-Throughput drug screen in 47 multiple myeloma cell lines against the NCATS MIPE library collection: JJN3_DSMZ cell viability assay (AID 1918966; also: nearly all actives have a fitted effect of over 50% in size). The gist of the method: as §1
The nature of assay [3]: Quantitative High-Throughput drug screen in 47 multiple myeloma cell lines against the NCATS MIPE library collection: H1112_PLB cell viability assay (AID 1918967; also: nearly all actives have a fitted effect of over 30% in size). A digest of the protocol:
as §1

Assay [4] is described as follows: Quantitative High-Throughput drug screen in 47 multiple myeloma cell lines against the NCATS MIPE library collection: Karpas25_ECACC cell viability assay (AID 1918968; also: nearly all actives have a fitted effect of over 35% in size). The gist of the method: as §1
The nature of assay [5]: Quantitative High-Throughput drug screen in 47 multiple myeloma cell lines against the NCATS MIPE library collection: KMM1_JCRB cell viability assay (AID 1918960). Also: nearly all actives have a fitted effect of over 30% in size. A digest of the protocol:
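Viability screen: myeloma cells (500/well) incubated 48 h at 37 °C, humidified 5% CO2, with pinned library compounds; CellTiter-Glo added, luminescence read; DMSO wells set 100%, medium-only wells 0%.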

Assay [6] can be described thus: Quantitative High-Throughput drug screen in 47 multiple myeloma cell lines against the NCATS MIPE library collection: INA6_PLB cell viability assay (AID 1918965; also: nearly all actives have a fitted effect of over 55% in size). The gist of the method:
(§2)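 Relative luminescence from CellTiter-Glo served as the viability signal, referenced to DMSO-treated (100%) and cell-free medium (0%) controls. Treatment lasted 48 hours at 37C with 500 cells per well.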

Assay [7] can be described thus: Quantitative High-Throughput drug screen in 47 multiple myeloma cell lines against the NCATS MIPE library collection: KMS27_JCRB cell viability assay (AID 1918970). Also: nearly all actives have a fitted effect of over 30% in size. The gist of the method:
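Myeloma cells (500 per well) were exposed to MIPE 4.0 compounds for 48 h at 37 °C, 5% CO2; viability was read as ATP luminescence with CellTiter-Glo, normalized to DMSO-only (100%) and media-only (0%) wells.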

The nature of assay [8]: Quantitative High-Throughput drug screen in 47 multiple myeloma cell lines against the NCATS MIPE library collection: Karpas417_ECACC cell viability assay (AID 1918961). As to conditions: Karpas417 myeloma viability, CellTiter-Glo ATP luminescence, 48 h; viability (% of DMSO): at 45.8 µM (top of the series). The gist of the method:
as §2

The nature of assay [9]: Quantitative High-Throughput drug screen in 47 multiple myeloma cell lines against the NCATS MIPE library collection: JIM3_ECACC cell viability assay (AID 1918963; also: nearly all actives have a fitted effect of over 35% in size). A digest of the protocol:
as §2

A short description of assay [10]: Quantitative High-Throughput drug screen in 47 multiple myeloma cell lines against the NCATS MIPE library collection: KHM11_PLB cell viability assay (AID 1918962). Also: nearly all actives have a fitted effect of over 35% in size. A digest of the protocol: as §2
Potency is read from the fitted curve at half-maximal effect.

As to `CC[C@H]1C=CC=CC[C@@H](C)[C@H](O)[C@@](C)(O)C(=O)[C@@H](C)[C@H](O)[C@@H](C)C(=O)[C@@H](C)[C@H](O)[C@@H](C)C=CC(=O)O[C@@H]2[C@@H](C)[C@H](CC1)O[C@]1(CC[C@H](C)[C@H](C[C@@H](C)O)O1)[C@H]2C`, the Potency in assay [1] was 0.001 µM (active); in [2], 18.7 µM (active); in assay [3], 0.0053 µM (active); in [4], 0.001 µM (active).
Take `COC[C@H]1OC(=O)c2coc3c2[C@@]1(C)C1=C(C3=O)[C@@H]2CC[C@H](O)[C@@]2(C)C[C@@H]1OC(C)=O`: the Potency in assay [5] is 5.9 µM (active); in assay [1], 1.48 µM (active); in assay [6], 1.18 µM (active); in assay [2], 3.32 µM (active); in assay [4], 0.264 µM (active); in [7], 4.69 µM (active).
As to `CC(=O)N(C)c1cccc(-c2ccnc3c(C(=O)c4cccs4)cnn23)c1`, the Potency in [8] was 23.5 µM (active); in assay [7], 20.9 µM (active). Moreover, the Potency result in [9] and in assay [4] was “inactive” throughout.
Regarding `CCN(CC)C(=O)c1ccc(C2=CC3(CCNCC3)Oc3cccc(O)c32)cc1`, the Potency result in [9], in [6], in assay [3] and in assay [4] was “inactive” each time.
Take `C=C[C@@H]1CN2CCC1C[C@H]2[C@H](O)c1ccnc2ccccc12` (stereo partly drawn): the Potency in assay [9] is 14.8 µM (active); in assay [6] it was 20.9 µM (active).
Regarding `N#C[C@H](O[C@@H]1O[C@H](CO[C@@H]2O[C@H](CO)[C@H](O)[C@H](O)[C@H]2O)[C@H](O)[C@H](O)[C@H]1O)c1ccccc1`, the Potency in assay [10] is 23.5 µM (active); in [9], 20.9 µM (active); in assay [2], 18.7 µM (active); in assay [3] it was 26.4 µM (active); in assay [4] it was 18.7 µM (active); in assay [7] it was 6.62 µM (active).
Regarding `Clc1ccccc1C(c1ccccc1)(c1ccccc1)n1cccn1`, the Potency entry in assay [10], in assay [9], in [1] and in assay [7] was “inactive” throughout.
For `COC1=C[C@@H]2[C@@H]3Cc4ccc(OC)c(O)c4[C@]2(CCN3C)CC1=O`, the Potency in assay [8] is 10.5 µM (active); in [10], 4.69 µM (active); in assay [9], 9.35 µM (active); in assay [4] it was 2.96 µM (active).
With `C[C@]12CC[C@H](O)CC1=CC[C@H]1[C@H]3CCC(=O)[C@@]3(C)CC[C@@H]12`, the Potency in [10] is 14.8 µM (active); in assay [1] it was 0.418 µM (active). The Potency result in assay [9] and in assay [7] was “inactive” in each case.
Turning to `CC(=O)Nc1ccc(OC[C@](C)(O)C(=O)Nc2ccc([N+](=O)[O-])c(C(F)(F)F)c2)cc1`, the Potency result in assay [10], in assay [9] and in [3] was “inactive” in each case.
For the molecule `C#C[C@]1(O)C=C[C@@H]2[C@@H]3CCC4=CC(=O)CC[C@@H]4[C@H]3CC[C@@]21CC`, the Potency result in [9] and in assay [4] was “inactive” each time.
Consider `CCNC(=O)CC1N=C(c2ccc(Cl)cc2)c2cc(OC)ccc2-n2c(C)nnc21` (stereo not drawn), for which the Potency is 4.18 µM (active) in assay [8], 16.6 µM (active) in [1] and 6.62 µM (active) in assay [6].
Regarding `O=C(Oc1ccc([N+](=O)[O-])cc1)N1CCC(C(O)(c2ccc3c(c2)OCO3)c2ccc3c(c2)OCO3)CC1`, the Potency in [9] is 8.33 µM (active); in [6], 10.5 µM (active). The Potency result in assay [7] is “inactive”.
Regarding `C[C@](O)(COc1ccc(C#N)cc1)C(=O)Nc1ccc(C#N)c(C(F)(F)F)c1`, the Potency was 23.5 µM (active) in assay [8] and 18.7 µM (active) in [4]. Besides, the Potency entry in assay [2] was “inactive”.
For the molecule `C[C@]12CC[C@H]3[C@@H](CCC4=CC(=O)CC[C@@]43C)[C@H]1CC[C@H]2OC(=O)CCC1CCCC1`, the Potency entry in assay [5], in assay [4] and in assay [7] was “inactive” each time.
On to `c1cc2c(cc1[C@H]1OC[C@H]3[C@H]1CO[C@H]3c1ccc3c(c1)OCO3)OCO2`, for which the Potency result in [9] and in assay [7] was “inactive” each time.
Regarding `O=C1CCC[C@@H]2[C@H]3CCCN4CCC[C@@H](CN12)[C@@H]34`, the Potency result in [9], in [1], in assay [3] and in assay [7] was “inactive” each time.
Turning to `CC(=CCCC1=CCC(C2=CC(=O)OC2O)OC1O)CCC1=C(C)CCCC1(C)C` (stereo not drawn), the Potency entry in assay [9], in assay [1], in assay [6], in assay [3], in [4] and in assay [7] was “inactive” each time.
With `Cc1c(N)nc([C@H](CC(N)=O)NC[C@@H](N)C(N)=O)nc1C(=O)N[C@H](C(=O)N[C@@H](C)[C@H](O)[C@@H](C)C(=O)N[C@@H](C(=O)NCCc1nc(-c2nc(C(=O)NCCC[S+](C)C)cs2)cs1)[C@@H](C)O)C(O[C@H]1O[C@H](CO)[C@H](O)[C@@H](O)[C@@H]1O[C@H]1O[C@H](CO)[C@@H](O)[C@H](OC(N)=O)[C@H]1O)c1cnc[nH]1` (stereo partly drawn), the Potency in [5] was 0.418 µM (active); in assay [7] it was 0.296 µM (active).
Consider `CCOC(=O)c1c(C(C#N)=CN)c2ccc(Cl)c(Cl)c2n1C`, for which the Potency result in assay [10], in [9], in [3] and in [7] was “inactive” each time.
